Experimental data from PubChem BioAssay (NCATS).
Results filed as inconclusive are left out. The source made the active and inactive calls. Calls follow the shape of the dose curve; as a rule, active = well fitted curve in the direction sought with a large enough effect; inconclusive = small, poorly fitted or top-dose-only effect, or another doubt; inactive = no such curve, though single readings can be large; an effect the other way counts as inactive or inconclusive.

How the values were obtained:
[1] = system: SC27B; assay: qHTS profiling for inhibitors of Plasmodium falciparum proliferation (AID 504749);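 also: 0% = DMSO vehicle and full inhibition = artemisinin control; nearly all actives have a fitted effect of over 60% in size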; conditions: P. falciparum in erythrocytes, SYBR Green DNA, 72 h; series mostly up to 28.7 µM
Outline: (§1)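 Quantitative HTS: compounds pinned into medium, infected erythrocytes added (0.3% parasitemia, 2.5% hematocrit), 72 h culture at 37 C under 5% CO2. Saponin/Triton lysis with SYBR Green I, overnight RT, then fluorescence read.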

[2] = system: TAB109; assay: as above; conditions: P. falciparum in erythrocytes, SYBR Green DNA, 72 h; series mostly up to 28.7 µM
Outline: as §1

[3] = system: TAB113; assay: as above; conditions: P. falciparum in erythrocytes, SYBR Green DNA, 72 h; series mostly up to 28.7 µM
Outline: as §1

[4] = system: TAB165; assay: as above; conditions: P. falciparum in erythrocytes, SYBR Green DNA, 72 h; series mostly up to 28.7 µM
Outline: as §1

[5] = system: W2; assay: as above; conditions: P. falciparum in erythrocytes, SYBR Green DNA, 72 h; series mostly up to 28.7 µM
Outline: as §1

[6] = system: CRL-7250; assay: Cytotoxic Profiling of Annotated Libraries Using Quantitative High-Throughput Screening (AID 1296008); conditions: Five cell lines viability, CellTiter-Glo ATP luminescence, 48-72 h; max response: stronger effect = lower value; also: nearly all actives have a fitted effect of over 60% in size; as to max response: % is scaled to controls: 0 for no effect and ±100 for the full control effect
Outline: (§2)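 Compounds were pin-transferred onto cells and incubated 48 or 72 hr at 37 degree Celsius, 95% humidity. CellTiter-Glo was added, plates sat 10 min at room temperature, then ATP-coupled luminescence was imaged as the viability read-out.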

[7] = system: HEK293; assay: as above; conditions: Five cell lines viability, CellTiter-Glo ATP luminescence, 48-72 h; max response: stronger effect = lower value
Outline: as §2

[8] = system: HaCat; assay: as above; conditions: Five cell lines viability, CellTiter-Glo ATP luminescence, 48-72 h; max response: stronger effect = lower value
Outline: as §2

[9] = system: KB-3-1; assay: as above; conditions: Five cell lines viability, CellTiter-Glo ATP luminescence, 48-72 h; max response: stronger effect = lower value
Outline: as §2

[10] = system: NIH3T3; assay: as above; conditions: Five cell lines viability, CellTiter-Glo ATP luminescence, 48-72 h; max response: stronger effect = lower value
Outline: as §2

[11] = system: HACAT; assay: qHTS assay to identify novel small-molecules to repurpose for Merkel cell carcinoma treatment (AID 1296009); conditions: MCC and control cell lines, CellTiter-Glo viability, 72 h; at 44.8 µM (top of the series) unless noted; also: nearly all actives have a fitted effect of over 60% in size
Outline: (§3)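 Viability readout: ATP luminescence (CellTiter-Glo) after 72 hr drug exposure at 37 degree celsius. Dose-response format was 8 points for NPC and 11 points for MIPE; data normalized to in-plate controls.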

[12] = system: C33A; assay: Primary qHTS to identify gynecologic anti-cancer compounds using libraries of approved drugs and bioactive compounds (AID 1345084); conditions: Gynecologic cancer cell panel viability, ATPlite luminescence, 48 h; series mostly up to 57.5 µM; also: % is scaled to controls: 0 for no effect and ±100 for the full control effect; nearly all actives have a fitted effect of over 55% in size
Outline: (§4)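 ATP-based viability (ATPlite), 1,000 cells/well, 16 h pre-incubation, 48 h compound at 37 C, 5% CO2, 15 min RT before read.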

[13] = system: CAOV3; assay: as above; conditions: Gynecologic cancer cell panel viability, ATPlite luminescence, 48 h; series mostly up to 57.5 µM
Outline: as §4

[14] = system: CASKI; assay: as above; conditions: Gynecologic cancer cell panel viability, ATPlite luminescence, 48 h; series mostly up to 57.5 µM
Outline: as §4

[15] = system: Es-2; assay: as above; conditions: Gynecologic cancer cell panel viability, ATPlite luminescence, 48 h; series mostly up to 57.5 µM
Outline: as §4

[16] = system: HeLa; assay: as above; conditions: Gynecologic cancer cell panel viability, ATPlite luminescence, 48 h; series mostly up to 57.5 µM
Outline: as §4

[17] = system: Hek293T; assay: as above; conditions: Gynecologic cancer cell panel viability, ATPlite luminescence, 48 h, control line for the selectivity index; series mostly up to 57.5 µM
Outline: as §4

[18] = system: JEG-3; assay: as above; conditions: Gynecologic cancer cell panel viability, ATPlite luminescence, 48 h; series mostly up to 57.5 µM
Outline: as §4

[19] = system: HEK293T; assay: qHTS assay to identify novel small-molecules to repurpose for Merkel cell carcinoma treatment (AID 1296009); conditions: MCC and control cell lines, CellTiter-Glo viability, 72 h; at 44.8 µM (top of the series) unless noted; also: nearly all actives have a fitted effect of over 60% in size
Outline: as §3

CCc1cccc2c3c([nH]c12)[C@@](CC)(CC(=O)O)OCC3
inactive: outcome [1] | outcome [2] | outcome [3] | outcome [4] | outcome [5] | max response [6] 0.605% | max response [7] 3.28% | outcome [8] | outcome [9] | max response [10] 1.91% | outcome [11] | Potency [12] | Potency [13] | outcome [14] | Potency [15] | Potency [16] | Potency [17] | Potency [18]

CC(=O)O[C@@H]1C(O)C[C@@]2(C)C(CC[C@@H](C)C23Cc2c(O)cc4c(c2O3)CNC4=O)C1(C)C (stereo partly specified)
inactive: max response [6] 0.238% | max response [7] 1.81% | outcome [8] | max response [9] -3.56% | max response [10] -7.87% | outcome [11] inactive [at 17.4 µM] | Potency [12] | Potency [13] | outcome [14] | Potency [15] | Potency [17] | Potency [18]

C[C@@H]1[C@H]2[C@H](O[C@@H]3O[C@H](CO)[C@@H](O)[C@H](O)[C@H]3O)OC=C(C(=O)O)[C@H]2C[C@@H]1OC(=O)/C=C/c1ccc(O)cc1
inactive: max response [6] -1.73% | outcome [7] | max response [8] -1.65% | max response [9] 7.88% | max response [10] 1.42% | outcome [19] inactive [at 17.4 µM] | Potency [12] | Potency [13] | outcome [14] | Potency [15] | Potency [16] | Potency [17] | Potency [18]

O=C(O)c1ccnc(-c2cc(C(=O)NCCc3ccccc3)ccn2)c1
inactive: max response [6] 0.77% | max response [7] -13.9% | outcome [8] | max response [9] 6.53% | max response [10] -2.98% | outcome [11] | Potency [13] | outcome [14] | Potency [15] | Potency [16] | Potency [17] | Potency [18]

C/C=C(\C)C1C(C)=CC2CCC(OS(=O)(=O)O)C(C)C2C1/C=C/C=C/C(=O)O (stereo unspecified)
inactive: outcome [6] | outcome [7] | max response [8] -12.6% | max response [9] 7.13% | max response [10] -0.702% | outcome [19] inactive [at 17.4 µM] | Potency [12] | Potency [13] | outcome [14] | Potency [15] | Potency [16] | Potency [17] | Potency [18]

CC1(C)CC[C@]2(C(=O)O)CC[C@]3(C)C(=CCC4[C@@]5(C)CC[C@H](O[C@H]6O[C@H](C(=O)O)[C@@H](O)[C@H](O[C@@H]7O[C@H](CO)[C@H](O)[C@H](O)[C@H]7O)[C@H]6O)C(C)(C)C5CC[C@]43C)[C@@H]2C1 (stereo partly specified)
inactive: outcome [6] | outcome [7] | max response [8] 3.39% | max response [9] 4.97% | max response [10] -6.78% | outcome [19] inactive [at 9.27 µM] | activity change, negative = cytotoxicity [12] 17.4% [at 11.6 µM] | activity change, negative = cytotoxicity [13] 23.8% [at 11.6 µM] | activity change, negative = cytotoxicity [14] 10.6% [at 11.6 µM] | activity change, negative = cytotoxicity [15] 0.636% [at 11.6 µM] | activity change, negative = cytotoxicity [16] -3.8% [at 11.6 µM] | activity change, negative = cytotoxicity [17] 18.4% [at 11.6 µM] | activity change, negative = cytotoxicity [18] -1.28% [at 11.6 µM]

C/C=C(/C)C(=O)OC1C(OC(C)=O)C23C(O)OC4(CCC5C6(C)CCC(OC7OC(C(=O)O)C(O)C(OC8OC(CO)C(O)C(O)C8OC8OC(C)C(O)C(O)C8OC8OCC(O)C(O)C8O)C7OC7OC(CO)C(O)C(O)C7O)C(C)(C)C6CCC5(C)C4(C)CC2OC(C)=O)C3CC1(C)C (stereo unspecified)
inactive: max response [6] 1.39% | outcome [7] | max response [8] 1.22% | max response [9] 4.58% | max response [10] -12.1% | outcome [19] inactive [at 9.27 µM] | activity change, negative = cytotoxicity [12] 8.72% [at 6.55 µM] | activity change, negative = cytotoxicity [13] 8.69% [at 6.55 µM] | activity change, negative = cytotoxicity [14] 1.53% [at 6.55 µM] | activity change, negative = cytotoxicity [15] 1.17% [at 6.55 µM] | activity change, negative = cytotoxicity [16] -3.79% [at 6.55 µM] | activity change, negative = cytotoxicity [17] -2.54% [at 6.55 µM] | activity change, negative = cytotoxicity [18] 2.12% [at 6.55 µM]

COc1ccc2c(c1)N1C(=O)C[C@@]34C=CC[N@+]5([O-])CC[C@H]2[C@H](CC3)[C@@]145
inactive: max response [6] 0.465% | outcome [7] | max response [8] 0.691% | outcome [9] | max response [10] -2.66% | outcome [19] | Potency [12] | Potency [13] | outcome [14] | Potency [15] | Potency [16] | Potency [17] | Potency [18]

C/C=C(/C)C(=O)OC1CC(C)(C)CC2C3=CCC4C5(C)CCC(OC6OC(C)C(OC7OC(C(=O)O)C(O)C(OC8OC(CO)C(O)C(O)C8OC8OC(CO)C(O)C(O)C8O)C7O)C(O)C6O)C(C)(C)C5CCC4(C)C3(C)C(OC(=O)/C=C/C=C/C=C/CCC)C(OC(C)=O)C12CO (stereo unspecified)
inactive: max response [6] 3.68% | max response [7] 2.77% | outcome [8] | outcome [9] | outcome [10] | outcome [11] inactive [at 9.27 µM] | activity change, negative = cytotoxicity [12] -5.83% [at 6.55 µM] | activity change, negative = cytotoxicity [14] -6.51% [at 6.55 µM] | activity change, negative = cytotoxicity [15] 13.9% [at 6.55 µM] | activity change, negative = cytotoxicity [16] 0% [at 6.55 µM] | activity change, negative = cytotoxicity [17] -3.11% [at 6.55 µM] | activity change, negative = cytotoxicity [18] -5.73% [at 6.55 µM]

COC(=O)C1=CO[C@@H](O[C@@H]2O[C@H](CO)[C@@H](O)[C@H](O)[C@H]2O)[C@H]2[C@@H]1[C@H](O)C[C@]2(C)O
inactive: outcome [6] | max response [7] -1.47% | outcome [8] | outcome [9] | max response [10] -11.4% | outcome [11] inactive [at 17.4 µM] | Potency [12] | outcome [14] | Potency [15] | Potency [16] | Potency [17] | Potency [18]
